Screening data from PubChem BioAssay.
LDHA block – blocks human lactate dehydrogenase A | purified LDHA, NADH/diaphorase-resazurin fluorescence; hits give low values | 480,000 compounds, 0.15% hits | P00338 | activity change, % (values are at about 110 or 230 µM); in the data active means activity change below about -30%; inconclusive means mostly about -25% to -30%
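Resorufin fluorescence (ex540/em590), read at 0 and 20 min after diaphorase/resazurin addition, reports the NADH left after a 5 min room-temperature reaction of 2 nM human LDH5 with 0.06 mM NADH and 0.2 mM pyruvate.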
pAkt inh – Akt phosphorylation inhibition; Neuro2A IGF-stimulated pAkt S473 HTRF, 20 min; hits give low values; activity change, % for hits at 50 µM; 360,000 compounds, 0.32% hits; in the data active means activity change below about -80%; inconclusive means mostly about -51% to -80%
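Single-point screen (50 µM final compound) in Neuro2A cells stimulated 20 min with 6 nM IGF at 37 deg C. After lysis, Ser473-phosphorylated Akt read by HTRF (ex 330 nm, em 615/665 nm) as the 665/615 ratio.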
D3 ag – agonists of human D3 dopamine receptor; max activation, %; 410,000 compounds, 0.58% hits; D3R DiscoveRx beta-arrestin cells, luminescence, 90 min; AID 652048; P35462; in the data active means max activation above about 30%
Target sequence (P35462 whole entry, looked up): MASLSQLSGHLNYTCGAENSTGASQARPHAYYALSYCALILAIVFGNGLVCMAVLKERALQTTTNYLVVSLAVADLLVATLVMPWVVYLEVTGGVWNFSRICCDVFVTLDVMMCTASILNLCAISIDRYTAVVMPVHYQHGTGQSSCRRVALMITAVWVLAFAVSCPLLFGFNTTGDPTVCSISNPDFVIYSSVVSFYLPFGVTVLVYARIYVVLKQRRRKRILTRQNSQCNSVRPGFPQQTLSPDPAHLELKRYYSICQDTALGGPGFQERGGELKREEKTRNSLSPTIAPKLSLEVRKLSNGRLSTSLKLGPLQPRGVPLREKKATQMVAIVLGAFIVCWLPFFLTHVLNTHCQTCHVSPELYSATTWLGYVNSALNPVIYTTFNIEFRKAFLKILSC
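Cells at 1500/well, incubated overnight, then treated with pinned compounds (dopamine as control) for 90 min at 37 degrees C. DiscoveRx reagent added for 30 - 60 minutes at room temperature; luminescence read.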
D3 antag – D3 dopamine receptor (human) antagonism. P35462. D3R cells, DiscoveRx beta-arrestin luminescence, antagonist mode; hits give low values. max response, negative = inhibition, %. 360,000 compounds, 2.5% hits. AID 652054; in the data active means max response below about -50%; inconclusive means no clear call, values can overlap the other calls
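Cells plated overnight at 1500 cells/well, then exposed to library compounds with dopamine controls for 90 minutes at 37 degrees C. DiscoveRx reagent added for 30–60 minutes at room temperature; luminescence read, quantitative HTS format.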
PI4K2A block – PI4K2A (human) kinase inhibition | Q9BTU6 | purified PI4K2A, ADP-Glo luminescence, 1 h; hits give low values | activity change, negative = inhibition, % at 76.9 µM | 420,000 compounds, 0.13% hits; in the data active means activity change below about -50%; inconclusive means mostly about -30% to -49%
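Compounds are screened against recombinant PI4K2A using PI as substrate and ATP, the latter dispensed at 300 microM. Reactions run one hour at ambient temperature before ADP-Glo detection; full inhibition defined by wells lacking enzyme.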
RGS4 inhibitor – blocks human RGS4-accelerated GTP hydrolysis; AID 504845; P49798; Potency, µM (doses to about 114 µM), most hits filed as inhibitors; 390,000 compounds, 0.039% hits; Transcreener GDP fluorescence polarization, RGS4-accelerated GTP hydrolysis; active means well fitted inhibition curve with a large enough effect; inconclusive means small, poorly fitted or top-dose-only effect; inactive means no such curve, though single readings can be large or run the other way; further: nearly all actives have a fitted effect of over 75% in size
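MLSMR compounds (23 nl, pin-transferred) preincubated 10 min at room temperature with a 500nM (2x) first reagent, then RGS4 at 900nM (2x) plus Transcreener GDP mix added; fluorescence polarization (620/688 nm) read before and after 90 min at 30 °C.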
A number is an active result; – = inactive; ? = inconclusive; · = no result given; [ ] = dose if it differs, or a comment. Sampled rows, rich in hits. Any-hit rate of the full collection: about 2.8%.

SMILES | LDHA block | pAkt inh | D3 ag | D3 antag | PI4K2A block | RGS4 inhibitor
O=C(O)c1ccc2c(c1)C(=O)N(C(Cc1ccc(O)cc1)C(=O)O)C2=O (centres undefined) | – | – | – | -70 | – | –
CCCCC(=O)Nc1ccc(NC(=O)c2cc(OC)c(OC)c(OC)c2)cn1 | – | – | – | – | – | –
CC(C)(C)c1ccccc1OCCCCCn1ccnc1 | – | – | – | – | – | –
O=C(/C=C/c1ccccc1)NC(=S)NNC(=O)Cc1cccs1 | – | – | – | -72 | – | –
Cc1csc2cc(-c3cccc([N+](=O)[O-])c3)c(-c3cccc([N+](=O)[O-])c3)c[n+]12 | – | – | – | -60.6 | – | –
Cc1ccc(NC(=O)CCc2c(C)[nH]n(-c3ccc(F)cc3)c2=O)cc1F | – | · | · | · | · | ·
COc1ccc(-c2[nH]ncc2CN2CCC(O)(c3ccc(Cl)cc3)CC2)cc1 | – | – | – | ? | – | –
C1CCC(Nc2nnnn2C2CCCCC2)CC1 | – | -104.1% | – | – | – | –
O=C(COC(=O)c1ccc(F)cc1[N+](=O)[O-])c1ccc(Br)cc1 | – | · | · | · | · | ·
Cc1cc(C)c(NC(=O)COC(=O)Cn2nc(-c3ccccc3)oc2=O)c(C)c1 | – | – | – | -55 | – | –
O=C1C=C(NC2=CC3OC(c4ccccc4)OCC3OC2=O)CCC1 (centres undefined) | – | – | – | -72 | – | ?
O=c1c2ccccc2cnn1Cc1n[nH]c(=S)n1-c1ccc(F)c(Cl)c1 | – | – | – | – | – | –
Cc1ccc(OCCN2CCN(C(=O)CCC(=O)Nc3nnc(C(C)C)s3)CC2)cc1 | – | – | 33 | – | – | –
CCCCN(CC)CCCNC(=S)Nc1ccc2nc(N3CCN(C)CC3)cc(C)c2c1 | – | – | – | ? | – | –
CSc1ccc(-c2nc3cnccn3c2NC2CCCCC2)cc1 | – | · | · | · | · | ·
Cc1cc(C)c2oc(=O)cc(CN3CCN(CCO)CC3)c2c1 | – | · | · | · | · | ·
CCCN(CCC)Cc1cc2ccccc2c2c1COC2 | – | – | – | -64.2 | – | –
CC(=O)Nc1ccc(S(=O)(=O)NC(C)C(=O)NCC(c2ccco2)N2CCCCC2)cc1 (centres undefined) | – | – | – | – | – | –
CCn1c(=O)cc(OCC(=O)NCCCN2CCC(C)CC2)c2ccccc21 | – | – | – | ? | – | –
CCCc1cc(=O)[nH]c(SCc2noc(-c3ccc(C)cc3)n2)n1 | – | · | · | · | · | ·
C=CCc1cc(OC)ccc1OCCN(C)Cc1ccccc1 | – | – | – | -59 | – | –
O=C(Cc1ccccc1)Nc1ccc(N2CCN(Cc3ccccc3F)CC2)cc1 | – | – | – | -52 | – | –
Cc1cccc2[nH]c(C(=O)O)cc12 | – | · | · | · | · | ·
COc1cc(Nc2nc3ccccc3nc2NS(=O)(=O)c2cccs2)cc(OC)c1 | – | · | · | · | · | ·
COc1ccccc1N(CCC#N)C(=O)CSc1ncnc2sc3c(c12)CCC3 | – | · | · | · | · | ·
SMILES | LDHA block | pAkt inh | D3 ag | D3 antag | PI4K2A block | RGS4 inhibitor
OC1(c2ccc(Cl)cc2)CCN(Cc2cn[nH]c2-c2ccccc2)CC1 | – | – | – | -97.6 | – | –
COc1ccccc1-c1cc(C(F)(F)F)nc(S(=O)(=O)CCCC(=O)Nc2cc(C)on2)n1 | – | – | – | -82.5 | – | –
Cc1cc(=O)n2c3ccccc3nc2n1CC(=O)c1ccc2ccccc2c1 | – | · | · | · | · | ·
O=C1CCC2CN3CCc4c([nH]c5ccccc45)C3CC2C1 (centres undefined) | – | – | – | -89.5 | – | ·
CCCCc1ccc(NC(=O)c2ccccc2SC)cc1 | – | · | · | · | · | ·
Cc1cc(C)n(-c2nc3ccccc3nc2Nc2ccc(Cl)cc2Cl)n1 | – | · | 58 | · | – | –
CCc1cccc(C)c1NC(=O)c1cnc2ccccc2n1 | – | · | · | · | · | ·
COc1ccc(COCC(O)COc2ccccc2-c2nc3ccccc3s2)cc1 (centres undefined) | – | · | · | · | · | ·
CCOc1ccc(NC(=O)Cn2cnc3c(nnn3Cc3ccc(C)cc3)c2=O)cc1 | – | · | · | · | · | ·
Cc1ccc(Cl)cc1NC(=O)CC1SCCNC1=O (centres undefined) | – | · | · | · | · | ·
COc1ccc2[nH]c(C)c(C(=O)CN3CCN(C/C=C/c4ccccc4)CC3)c2c1 | – | – | – | -57.4 | – | –
CCCCNCCOCCOc1ccc(F)cc1 | – | – | – | -53.8 | – | –
Cc1ccc2nc(NC(=O)c3ccc(OCC4CCCO4)cc3)sc2c1 (centres undefined) | – | – | 49 | – | – | –
